The values below come from PubChem BioAssay (NCATS).

A short description of experiment [1]: qHTS Assay for Identifying Gametocytocidal Compounds (AID 743244; active = well fitted curve in the direction sought with a large enough effect;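 note: % is set by controls: 0 for no effect and ±100 for the full control effect; actives lower the fluorescent signal which means gametocytes are killed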). The note with it: P. falciparum 3D7 stage III-V gametocytes, alamarBlue, 72 h; max response: stronger effect = lower value. The method in brief:
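3D7 gametocytes, stages III–V, 20,000/well; cpd 72 h, 37 °C/5% CO2; + alamarBlue 24 h; fluor. Ex 525/Em 598.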
For orientation: In qHTS, concentration-response curves come from the screen itself.

Experiment [2] in a line: qHTS profiling of the MIPE4 collection as inhibitors of Plasmodium falciparum (3D7) proliferation (AID 743344).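 Note: scaled between DMSO vehicle wells and 0.29 µM artemisinin as full inhibition.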 The note with it: P. falciparum 3D7 in erythrocytes, SYBR Green DNA fluorescence, 72 h. Put shortly:
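Parasite DNA was quantified by SYBR Green I fluorescence (ex 485, em 535 nm) after overnight lysis in saponin/Triton buffer at room temperature. Cultures at 0.3% parasitemia and 2.5% hematocrit were first exposed to compound for 72 h at 37 C; signals were normalised to artemisinin (0.29 uM) and vehicle wells.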

Where [3] appears, read: at 28.5 µM (top of the series) unless noted.

Inconclusive results are not listed. Active and inactive are the calls of the source. Unless noted, the rule behind the calls is not given here.

Take `Cc1c(C(=O)NN2CCCCC2)nn(-c2ccc(Cl)cc2Cl)c1-c1ccc(Cl)cc1`: in experiment [1], the max response is 2.34% (inactive). The compound also displayed a parasite growth, % of DMSO control in experiment [2] (setting [3]) of 6.76%.
The matching figures for `C[Se]CCC(N)C(=O)O` (configuration not stated): -7.98% (inactive) and 99.6% [at 57.5 µM].
Taken in the same sequence, the figures for `CC(C)c1ccc2oc3nc(N)c(C(=O)O)cc3c(=O)c2c1` were 20.5% (inactive) and 54.7%.
For the compound `Cc1cc(=O)c2c(O)c3c(O)cc(=O)c4c3c3c(cc(O)c1c23)C(C)(C)C=4O`, in experiment [1], the max response is -6.69% (inactive). The same compound gave a parasite growth, % of DMSO control in experiment [2] (setting [3]) of 6.69%.
Turning to `Nc1ncn([C@H]2C[C@H](O)[C@@H](CO)O2)c(=O)n1`, the max response in experiment [1] was -3.47% (inactive). This compound also returned a parasite growth, % of DMSO control in experiment [2] (setting [3]) of 98%.
In the case of `CCCCN(CCCC)CCC(O)c1cc2c(Cl)cc(Cl)cc2c2cc(C(F)(F)F)ccc12` (configuration not stated), the parasite growth, % of DMSO control in experiment [2] (at 9.64 µM (top of the series)) was determined as 7.84%; in experiment [2] (at 28.5 µM (top of the series)) it was 7.96%.
